In PubChem BioAssay (NCATS):
Inconclusive results are not listed. Entries that show only a call come without a potency. Unmarked numbers belong to inactive results. Active and inactive are the calls of the source. Unless noted, calls come from the whole dose curve.

Legend:
[1] = qHTS for Inhibitors of the Functional Ribonucleoprotein Complex (vRNP) of Lassa (LASV) Arenavirus: LASV Primary Screen - GLuc reporter signal (AID 1347082; calls by dose curve; tested in HEK293 reporter line; note: nearly all actives have a fitted effect of over 60% in size; for activity change, negative = inhibition: series mostly up to about 57 µM)
[2] = qHTS for Inhibitors of the Functional Ribonucleoprotein Complex (vRNP) of Lassa (LASV) Arenavirus: Viability assay - alamar blue signal for LASV Primary Screen (AID 1347083; calls by dose curve; tested in HEK293 reporter line; note: nearly all actives have a fitted effect of over 80% in size; for activity change, negative = reduced viability: series mostly up to about 57 µM)
[3] = qHTS for Inhibitors of the Functional Ribonucleoprotein Complex (vRNP) of Lymphocytic Choriomeningitis Arenaviruses (LCMV): Viability assay - alamar blue signal for LCMV Primary Screen (AID 1347085; calls by dose curve; tested in HEK293 reporter line; note: nearly all actives have a fitted effect of over 80% in size; for activity change, negative = lower viability: series mostly up to about 57 µM)
[4] = biological target: Nucleoprotein (Lymphocytic choriomeningitis virus (strain Armstrong)) (UniProt P09992); assay: qHTS for Inhibitors of the Functional Ribonucleoprotein Complex (vRNP) of Lymphocytic Choriomeningitis Arenaviruses (LCMV): LCMV Primary Screen - GLuc reporter signal (AID 1347086); note: nearly all actives have a fitted effect of over 70% in size; for activity change, negative = inhibition: series mostly up to about 57 µM
Sequence of Nucleoprotein (Lymphocytic choriomeningitis virus (strain Armstrong)) (P09992 whole entry, looked up): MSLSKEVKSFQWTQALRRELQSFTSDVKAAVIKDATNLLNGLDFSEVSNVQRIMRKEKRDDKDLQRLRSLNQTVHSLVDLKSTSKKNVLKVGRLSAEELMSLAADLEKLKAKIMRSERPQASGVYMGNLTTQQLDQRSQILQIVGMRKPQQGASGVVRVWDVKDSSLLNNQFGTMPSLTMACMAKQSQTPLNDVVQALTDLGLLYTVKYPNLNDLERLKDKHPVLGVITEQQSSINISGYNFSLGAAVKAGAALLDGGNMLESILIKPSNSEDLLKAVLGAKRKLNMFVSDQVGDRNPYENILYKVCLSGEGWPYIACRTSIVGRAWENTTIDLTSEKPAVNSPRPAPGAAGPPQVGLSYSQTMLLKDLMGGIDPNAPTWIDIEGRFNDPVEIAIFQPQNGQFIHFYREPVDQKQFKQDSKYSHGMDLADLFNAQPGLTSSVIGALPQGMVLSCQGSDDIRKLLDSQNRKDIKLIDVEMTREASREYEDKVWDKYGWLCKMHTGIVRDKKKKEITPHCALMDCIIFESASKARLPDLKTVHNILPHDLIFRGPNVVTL
Potency is the fitted concentration of half-maximal effect.

Row | Structure (SMILES) | Potency [1] | Potency [2] | Potency [3] | Potency [4] | activity change, negative = inhibition [1] | activity change, negative = reduced viability [2] | activity change, negative = lower viability [3] | activity change, negative = inhibition [4]
1 | Cn1c2ccccc2c2c3c(c4c5ccccc5n(CCC#N)c4c21)CNC3=O | 8.63 µM (active) | 0.485 µM (active) | 3.85 µM (active) | 6.11 µM (active) |  |  |  | 
2 | CC1(C)OC2CC3C4CC(F)C5=CC(=O)C=CC5(C)C4C(O)CC3(C)[C@]2(C(=O)CO)O1 (stereo not given in full) | inactive | inactive | inactive | inactive |  |  |  | 
3 | CC1CC(C)C(=O)C1=O (stereo not given) | inactive | inactive | inactive | inactive |  |  |  | 
4 | C/C=C1/CN2C3CC1C(CO)(C(=O)OC)C2Cc1c3n(C)c2ccccc12 (stereo not given) | inactive | inactive | inactive | inactive |  |  |  | 
5 | C=C[C@H]1[C@H](O[C@@H]2O[C@H](CO)[C@@H](O)[C@H](O)[C@H]2O)OC=C2C(=O)OCC[C@]21O | inactive | inactive | inactive | inactive |  |  |  | 
6 | COc1cc(C(=O)OC2CC3CCC2(C)C3(C)C)ccc1OC(C)=O (stereo not given) | inactive | inactive | inactive | inactive |  |  |  | 
7 | CCCCC/C=C\C/C=C\C[C@H](O)/C=C/C=C\CCCC(=O)O |  |  |  |  | 6.73% [at 0.757 µM] | 15% [at 0.757 µM] | 7.12% [at 0.757 µM] | 11.5% [at 0.757 µM]
8 | N#CC(c1ccc(O)cc1)N1CCCCC1 (stereo not given) | inactive | inactive | inactive | inactive |  |  |  | 
9 | O=c1cc(-c2ccc(O)cc2)oc2cc(OC3OC(CO)C(O)C(O)C3O)c(C3OC(CO)C(O)C(O)C3O)c(O)c12 (stereo not given) | inactive | inactive | inactive | inactive |  |  |  | 
10 | COc1cc(C)cc(C(=O)O)c1C1=C(O)c2cccc(O)c2C(=O)C1=O | inactive | inactive | inactive | inactive |  |  |  | 
11 | C=C(C)c1cc2c(ccc3ccc(=O)oc32)o1 | inactive | inactive | inactive | inactive |  |  |  | 
12 | CC(C)NC(=O)NC(C)C | inactive | inactive | inactive | inactive |  |  |  | 
13 | CCN(CC)CCNC(=O)c1c(C)[nH]c(C=C2C(=O)Nc3ccc(F)cc32)c1C | 44.4 µM (active) | 7.89 µM (active) | 49.8 µM (active) | 44.4 µM (active) |  |  |  | 
14 | CC(C)=CC(=O)O[C@@H]1Cc2cc3ccc(=O)oc3cc2OC1(C)C | inactive | inactive | inactive | inactive |  |  |  | 
15 | CC1=CCC(C(C)C)C=C1 (stereo not given) | inactive | inactive | inactive | inactive |  |  |  | 
16 | COc1ccc([C@@]23Oc4cc(OC)cc(OC)c4[C@]2(O)[C@H](O)[C@H](C(=O)N(C)C)[C@H]3c2ccccc2)cc1 | inactive | inactive | inactive | inactive |  |  |  | 
17 | O=C1N[C@@H](Cc2cnc[nH]2)C(=O)N2CCC[C@@H]12 | inactive | inactive | inactive | inactive |  |  |  | 
18 | COc1ccc2c(=O)c(-c3ccc(OC)c(OC)c3)coc2c1 | inactive | inactive | inactive | inactive |  |  |  | 
19 | O=C(O)CC(=O)Nc1ccccc1C(=O)O | inactive | inactive | inactive | inactive |  |  |  | 
20 | O=C(CNC(=O)c1ccccc1)c1ccccc1 | inactive | inactive | inactive | inactive |  |  |  | 
21 | COc1cc2c(c(OC)c1OC)-c1c(cc(OC)c(OC)c1OC)CC(C)C(C)C2 (stereo not given) | inactive | inactive | inactive | inactive |  |  |  | 
22 | COc1cc2cc(Oc3ccc4ccc(=O)oc4c3)c(=O)oc2cc1OC(C)=O | inactive | inactive | inactive | inactive |  |  |  | 
23 | CC1(C)[C@H](O[C@H]2O[C@H](C(=O)O)[C@@H](O)[C@H](O)[C@H]2O[C@@H]2O[C@H](C(=O)O)[C@@H](O)[C@H](O)[C@H]2O)CC[C@@]2(C)[C@H]1CC[C@]1(C)[C@H]2C(=O)C=C2[C@H]3C[C@@](C)(C(=O)O)CC[C@]3(C)CC[C@]21C | inactive | inactive | inactive | inactive |  |  |  | 
24 | C[C@@H](O)CCC[C@H](O)/C=C/[C@H]1[C@H](O)CC(=O)[C@@H]1C/C=C\CCCC(=O)O |  |  |  |  | -72.5% [at 5.82 µM] | -134% [at 5.82 µM] | -144% [at 5.82 µM] | -73.7% [at 5.82 µM]
25 | O=C(CCCCO)CCCCCCCC[C@H]1N[C@H](CO)[C@H](O)[C@@H]1O[C@@H]1O[C@H](CO)[C@@H](O)[C@H](O)[C@H]1O | inactive | inactive | inactive | inactive |  |  |  | 
26 | COc1ccc([C@H]2Cc3cccc(O)c3C(=O)O2)cc1O | inactive | inactive | inactive | inactive |  |  |  | 
27 | COc1cc2c(cc1OC)[C@H]1C(=O)c3ccc4c(c3O[C@H]1CO2)C[C@@H](C(C)(C)O)O4 | inactive | inactive | inactive | inactive |  |  |  | 
28 | Clc1cccc(-c2nnnn2Cc2cccnc2)c1Cl | inactive | inactive | inactive | inactive |  |  |  | 
29 | CC1(C)Oc2ccc3ccc(=O)oc3c2[C@@H](O)[C@H]1O | inactive | inactive | inactive | inactive |  |  |  | 
30 | CCCCCOC(=O)CCC | inactive | inactive | inactive | inactive |  |  |  | 
